Over roughly 68,000 sequences, “fluorescence intensity (a.u.)” has its median near 9,100; the highest 2% begin near 16,000. The full list was thinned out, with the highest values kept by preference.

The assay deals with OsWRKY34 (Oryza sativa, UniProt Q0JBA9 1-250). As to the kind of experiment: protein-binding microarray (RPBM); PBS, 2% BSA, 51.3 ng/ul salmon testes DNA, 50 uM zinc acetate, 200 nM TF, 25 C, 1 h; high values mean tight binding. The settings on record: protein: recombinant; tags: N-terminal polyhistidine and DsRed monomer fusion (pET32a); label: CyDye5-dUTP incorporated in the synthesized complementary strand; 3' TTTTT single-stranded linker to array surface; dsDNA, one strand shown. The essentials: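 Transcription factors, each fused N-terminally to a polyhistidine tag and DsRed, were expressed in E. coli BL21-CodonPlus and purified on Ni–NTA. A custom Agilent array was made double-stranded by primer extension with Cy5-dUTP and blocked with 2% BSA. It was incubated with 200 nM protein in PBS, 2% BSA, salmon testes DNA and 50 µM zinc acetate at 25 °C for 1 h, then washed. The binding signal is per-feature fluorescence intensity (arbitrary units) read on an Axon 4000B scanner.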
Sequence of OsWRKY34 (Q0JBA9 entry or part of it): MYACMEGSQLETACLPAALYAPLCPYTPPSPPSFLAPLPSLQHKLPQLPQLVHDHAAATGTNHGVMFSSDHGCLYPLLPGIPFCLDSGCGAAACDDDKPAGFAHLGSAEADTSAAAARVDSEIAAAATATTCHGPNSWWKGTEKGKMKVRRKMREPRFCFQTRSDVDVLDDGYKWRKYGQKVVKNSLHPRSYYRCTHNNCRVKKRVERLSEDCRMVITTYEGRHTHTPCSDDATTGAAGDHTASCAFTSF
Consider “ACTTTGATCATAAAATGAGTTACTCTTACTTTCTTTTATTCGGAGTCACCTAGTGCAG”, for which the binding signal was 8920 fluorescence intensity (a.u.). Consider “ACGTTGGATTGGTGGTGGACGGGCGCGATGGGTTGGGGTGCGGAGTCACCTAGTGCAG”, for which the binding signal is 9930 fluorescence intensity (a.u.). Regarding “TTCTTAACATGTTCGCATATGAAAATAGACTTATTTTTTACGGAGTCACCTAGTGCAG”, the binding signal is 8130 fluorescence intensity (a.u.). In the case of “AATTATTTTCATTTGCTAAGTTACTATTTCGCATTTTTTTCGGAGTCACCTAGTGCAG”, the binding signal was 8650 fluorescence intensity (a.u.). As to “GGGTGGGGAGGTGGTGGTCGTCGGGCAGGTGGGGAGGATGCGGAGTCACCTAGTGCAG”, the binding signal is 23900 fluorescence intensity (a.u.). For “CAAGGTTTGTTTTCTTATCAGTTACTACTGCTTTTGTGGTCGGAGTCACCTAGTGCAG”, the binding signal was 11100 fluorescence intensity (a.u.). As to “GTCCCTAAATATTTGACGCCGTTGACTTTTTTAAACATGTCGGAGTCACCTAGTGCAG”, the binding signal was 28500 fluorescence intensity (a.u.). “CACCAAGCAGTCCCCTGTGTTCATCTTCTGAAGTCTGATTCGGAGTCACCTAGTGCAG”: the binding signal was 8360 fluorescence intensity (a.u.). “CATATCCGTTTTTGCTCGGGTGGGCTGGGTTAGGGACTCACGGAGTCACCTAGTGCAG”: the binding signal was 19000 fluorescence intensity (a.u.). For the sequence “GCTTTTCTTTGTCCATCCATCTATCTTTTTCTCCATCTTTCGGAGTCACCTAGTGCAG”, the binding signal was 8440 fluorescence intensity (a.u.). “TAGTATATACATGGGTGTTTGGGAGAGAGGGGCTAAACTTCGGAGTCACCTAGTGCAG”: the binding signal was 9540 fluorescence intensity (a.u.). With “CTGACCACCAACAGGGTCACTGTCGCGTTTGCTCGATACTCGGAGTCACCTAGTGCAG” the figure was 9920 fluorescence intensity (a.u.); with “CCGTATTTTAATATATGACGTCGTTGACTTTTTAACCAACCGGAGTCACCTAGTGCAG”, 27300 fluorescence intensity (a.u.).

As for “GGTGACGGCTGGTGTGGGTGTAGGGTGGCCGCGCGGTACGCGGAGTCACCTAGTGCAG”, the binding signal was 9460 fluorescence intensity (a.u.). As for “AGTTTTTGGTAGTTTAGTTTGATACACCACTTCGTTTGATCGGAGTCACCTAGTGCAG”, the binding signal is 18600 fluorescence intensity (a.u.).

Regarding “GCGCGGCGCGGCGGGACGGGGTGGGGCGAGGGCAGCAGCGCGGAGTCACCTAGTGCAG”, the binding signal is 8520 fluorescence intensity (a.u.). Regarding “TTGACTTTTTTAAACATGTTTAACTGTTCGTCTTATTAAACGGAGTCACCTAGTGCAG”, the binding signal is 8820 fluorescence intensity (a.u.).

Turning to “CAATGGCTTACGACGAGACGACTCACCTTTGAATTCCACGCGGAGTCACCTAGTGCAG”, the binding signal was 9460 fluorescence intensity (a.u.). “AATTCCTGGCTACGCCACTGCTGCTCTATATATCAAGCCGCGGAGTCACCTAGTGCAG”: the binding signal was 8080 fluorescence intensity (a.u.).

Regarding “TGATTTTTTAGGGAGGGGTGGTTAGTATAAGAGGGTTTTCCGGAGTCACCTAGTGCAG”, the binding signal is 20000 fluorescence intensity (a.u.).

On to “ACCGTTGACTTTTTAGCACATGATTGATCGTTCGTTTTATCGGAGTCACCTAGTGCAG”, for which the binding signal is 33800 fluorescence intensity (a.u.). For the sequence “TTTTGTCTCTTTCTGCTGCTGGAGTAGTATTGTTCATTTACGGAGTCACCTAGTGCAG”, the binding signal is 9050 fluorescence intensity (a.u.). For the sequence “CCAATGATATGTGCCGAAGTTGTATTTATCGAGAGATATTCGGAGTCACCTAGTGCAG”, the binding signal is 9850 fluorescence intensity (a.u.).

In the case of “GATTTGGGGATTTGGGGTTTGATTTAGGATGTGCATGCCACGGAGTCACCTAGTGCAG”, the binding signal was 21400 fluorescence intensity (a.u.).

With “GCCGCCATCGTTCCTGTTCGCCGCCCGTTGTCCTTCCAATCGGAGTCACCTAGTGCAG”, the binding signal was 13000 fluorescence intensity (a.u.). For “TATTTGACGCCGTTGATTTTTTTAAATATGTTTGACCGTTCGGAGTCACCTAGTGCAG”, the binding signal is 11000 fluorescence intensity (a.u.). Consider “GCGGTGGAGGCGGTGGCGGTGGTGGCGGTGGTGGAGGATGCGGAGTCACCTAGTGCAG”, for which the binding signal was 21200 fluorescence intensity (a.u.).

As to “GGAATTTCTCAGCTCACACGAGTCACGGACCCACCACCACCGGAGTCACCTAGTGCAG”, the binding signal is 8960 fluorescence intensity (a.u.). In the case of “TGGTGTTGTCGGTGTGTGGGTGGTGATATACTTTTTTTTTCGGAGTCACCTAGTGCAG”, the binding signal is 11600 fluorescence intensity (a.u.). In the case of “TCTTTTTTCTCTTCTTCTTCTCCTCCATTCCATTCCATTTCGGAGTCACCTAGTGCAG” it was 8930 fluorescence intensity (a.u.).

Consider “TCCCTTCCCTGTTCCTGGCGACGTGTCACCTTCTTATTCGCGGAGTCACCTAGTGCAG”, for which the binding signal is 8050 fluorescence intensity (a.u.). Regarding “TGTGGGACGATGGGGAGGTGTGGGGACGCACGCGGGGCGACGGAGTCACCTAGTGCAG”, the binding signal was 10200 fluorescence intensity (a.u.). Take “GACACCGTTGACTTTTTAGCACATGTTTGACCGCTCATCTCGGAGTCACCTAGTGCAG”: the binding signal is 32800 fluorescence intensity (a.u.). On to “GCCTGCCTGTCTGCCTCCGCGTCTTTTCTGCTGCCCACATCGGAGTCACCTAGTGCAG”, for which the binding signal is 19500 fluorescence intensity (a.u.). Take “CAATTTCCATGGTTTTCTTAGCATTCTCGTCTCTAGTATTCGGAGTCACCTAGTGCAG”: the binding signal was 9610 fluorescence intensity (a.u.).

Consider “TAGATAACGTCATTGACTTTTTCTCACATATTTGACCATTCGGAGTCACCTAGTGCAG”, for which the binding signal is 12400 fluorescence intensity (a.u.).

With “AGGAGGGGAGGCGCGGCGGAGGAGAAGAGGTGGGGATGGACGGAGTCACCTAGTGCAG”, the binding signal is 10000 fluorescence intensity (a.u.). As to “ATCACGGAGGAGGCGTTCGGGGAGGGAGGGTGGGGCGCGCCGGAGTCACCTAGTGCAG”, the binding signal is 24400 fluorescence intensity (a.u.). Take “TATTTGATGCCGTTGACTTTTTTAAATATGTTTGACCGTTCGGAGTCACCTAGTGCAG”: the binding signal was 20900 fluorescence intensity (a.u.).

Turning to “TGGAGCTGGTTTTTGGGTGGTGTTTTCTCTGTGATCGTGGCGGAGTCACCTAGTGCAG”, the binding signal was 9760 fluorescence intensity (a.u.). Turning to “GTTCCCAACGGTCACCTCGTCGTCGTTGCCAAATCTGCCACGGAGTCACCTAGTGCAG”, the binding signal was 8670 fluorescence intensity (a.u.). “TCTTCTCACTCTAATCAAATCTCTCTCTCTCTCTCTCTCTCGGAGTCACCTAGTGCAG”: the binding signal was 8280 fluorescence intensity (a.u.). With “ACAGTTTTCTCCATCTTGGCCATTCGTGTGCTATATCCATCGGAGTCACCTAGTGCAG”, the binding signal was 16500 fluorescence intensity (a.u.). With “ACGCCGTTGGCTTTTTAGCATATATTTGACCATTCATCTTCGGAGTCACCTAGTGCAG”, the binding signal is 8190 fluorescence intensity (a.u.). Consider “GTGATCCGGTGCCCTCTGACCCGCAACTTCCTTTTGGCACCGGAGTCACCTAGTGCAG”, for which the binding signal is 8460 fluorescence intensity (a.u.). For “TTCATCGTAAACGTTACTTCTCGTTATAAATTGATTTTTTCGGAGTCACCTAGTGCAG”, the binding signal is 10100 fluorescence intensity (a.u.). In the case of “GCATTTCGTGTTCCCTTTTTGCCTTTTTTTCCCCTTTTCTCGGAGTCACCTAGTGCAG” it was 10300 fluorescence intensity (a.u.); in that of “GCCGTATCTTCTGCGTTGACCAGATCCTTCACTGTCACGCCGGAGTCACCTAGTGCAG”, 19200 fluorescence intensity (a.u.). In the case of “GCATGAGTAGGGGATGGCATTAAAACAGGTTGGTCAGGTGCGGAGTCACCTAGTGCAG”, the binding signal was 8920 fluorescence intensity (a.u.).

On to “GCGGCTTCTTCTCGGGGTGGATTTGGTGGTGGTTTTTTTTCGGAGTCACCTAGTGCAG”, for which the binding signal was 21500 fluorescence intensity (a.u.). On to “TCAACACAGCAACGTTTCACTTTCATATCATCTGATTATTCGGAGTCACCTAGTGCAG”, for which the binding signal was 8470 fluorescence intensity (a.u.). In the case of “GCCGTCTTTGCTTGATAGTCTTCGCCATGGGGACTTTGTCCGGAGTCACCTAGTGCAG”, the binding signal was 8210 fluorescence intensity (a.u.). As for “ATCTTCCCTTACAGTGACATCCTTTGTTCTTGCCGTCTCTCGGAGTCACCTAGTGCAG”, the binding signal is 17600 fluorescence intensity (a.u.). “TTCATAGCCGCCGCATCTCCTTCTCTTCGACTTTTCTCCTCGGAGTCACCTAGTGCAG”: the binding signal is 9080 fluorescence intensity (a.u.).

Turning to “CGGGGTTCTTGTGTTTATTGTTAAGATCCGGTTTGCTGAACGGAGTCACCTAGTGCAG”, the binding signal is 21900 fluorescence intensity (a.u.). Consider “CCCCAGCCCAGTTGGGCCCAAACTGTCCATTCCAGCCATCCGGAGTCACCTAGTGCAG”, for which the binding signal is 8330 fluorescence intensity (a.u.). For “CCACCGGCGGGCCCCACCATCTTGACTCCTCTCTGTGATCCGGAGTCACCTAGTGCAG”, the binding signal was 8610 fluorescence intensity (a.u.).

Source of the values: article PMC7819943, “Rice protein-binding microarrays: a tool to detect cis-acting elements near promoter regions in rice”.
